# High-throughput results: PubChem BioAssay, The Scripps Research Institute Molecular Screening Center
# Shown are actives, neighbours in structure and some others; about 1.1% of the full set was active somewhere.
# SRC1 inh – human NCOA1 inhibition | inhibition, % at 3.6 µM | HEK293 GAL4-SRC1 luciferase reporter, luminescence | hit rate 0.12% among 360,000 | Q15788;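 active = inhibition above the campaign mean plus 3 SD, with each screening campaign given its own cutoff, cut at about 60% in these data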;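 note: 0% = DMSO treated cells and 100% = gossypol at 36 µM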
# GalR3 antagonist – human GalR3 antagonism; HEK293 GalR3-CNG cAMP membrane potential fluorescence; galR3 body fused to GalR1 C-terminus; inhibition, % at 3 µM; O60755; hit rate 0.44% among 360,000; AID 651719;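 active = inhibition above the screen-wide average plus 3 SD, cut at about 13% in these data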;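 note: forskolin and galanin both at EC90 stimulate the cells; cAMP rise reported by CNG channel membrane potential dye signal; 0% = forskolin plus galanin with DMSO and 100% = forskolin alone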
# Target sequence (O60755 1-299 limits assumed): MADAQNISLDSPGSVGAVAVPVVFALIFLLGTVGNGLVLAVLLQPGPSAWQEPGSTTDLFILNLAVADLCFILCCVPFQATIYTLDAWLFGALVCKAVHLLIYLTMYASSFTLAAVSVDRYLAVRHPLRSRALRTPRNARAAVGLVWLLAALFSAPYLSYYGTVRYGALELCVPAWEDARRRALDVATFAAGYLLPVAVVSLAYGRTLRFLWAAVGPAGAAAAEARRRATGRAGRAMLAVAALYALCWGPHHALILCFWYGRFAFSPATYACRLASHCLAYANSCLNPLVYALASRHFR
# SRC3 inh – human NCOA3 inhibition | hit rate 0.17% among 360,000 | AID 588352 | inhibition, % at 3.6 µM | HEK293 GAL4-SRC3 luciferase reporter, luminescence | Q9Y6Q9;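 active = inhibition above a per-campaign cutoff, the mean of all compounds plus 3 SD, cut at about 60% in these data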;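 note: 0% = DMSO-treated cells and 100% = gossypol-treated cells at 36 µM; higher means less SRC3-driven luciferase light from the GAL4 reporter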
# LRH-1 inv ag – NR5A2 inverse agonism in reporter assay; O00482; HEK293T StAR-luciferase reporter, LRH-1 transfected, 24 h; inhibition, % at 3.6 µM; hit rate 0.13% among 360,000;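 active = inhibition above the mean inhibition of all tested compounds plus 3 SD, cut at about 73% in these data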;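 note: 0% = DMSO wells and 100% = reporter-only cells lacking LRH-1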
# SRC2 inh – human SRC2 (NCOA2) inhibition. HEK293 GAL4-SRC2 luciferase reporter, luminescence. inhibition, % at 9 µM. hit rate 0.17% among 370,000. AID 651957;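 active = inhibition above the mean inhibition of all tested compounds plus 3 SD, set per campaign, cut at about 52% in these data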;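 note: 0% = DMSO treated cells and 100% = cells given Gossypol at 36 µM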
# COUP-TFII inh – inhibitors of human COUP-TFII (NR2F2); HEK293T NGFI-A luciferase reporter, luminescence; inhibition, % at 8.6 µM; hit rate 0.7% among 370,000; AID 686940;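 active = inhibition above a per-plate cutoff, mean inhibition of test wells between control levels plus 3 SD, cut at about 38% in these data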;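 note: cells cotransfected with COUP-TFII expression vector driving the NGFI-A reporter; 0% = median of COUP-TF2 test wells and 100% = reporter-only cells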
# Target sequence (P24468 whole entry, looked up): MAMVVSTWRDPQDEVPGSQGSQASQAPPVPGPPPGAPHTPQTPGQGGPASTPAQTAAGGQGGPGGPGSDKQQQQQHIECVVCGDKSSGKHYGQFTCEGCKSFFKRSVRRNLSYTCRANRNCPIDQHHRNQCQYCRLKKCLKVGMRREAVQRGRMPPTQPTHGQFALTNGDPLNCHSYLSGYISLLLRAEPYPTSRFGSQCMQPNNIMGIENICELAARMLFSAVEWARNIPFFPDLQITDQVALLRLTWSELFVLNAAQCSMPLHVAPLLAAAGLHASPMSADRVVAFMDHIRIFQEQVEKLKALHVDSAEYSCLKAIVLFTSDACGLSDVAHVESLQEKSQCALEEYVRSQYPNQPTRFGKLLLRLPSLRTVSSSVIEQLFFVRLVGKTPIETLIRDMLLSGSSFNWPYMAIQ
# GalR3 antag conf – confirmation of human galanin receptor 3 antagonists | shares compounds with GalR3 antagonist | HEK293 GalR3 CNG cAMP biosensor, membrane potential fluorescence; galR3 fused to GalR1 carboxy tail; challenged with forskolin and galanin at EC90 | inhibition, % at 3 µM | hit rate 59% among 1,600;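 active = inhibition above the primary screen's cutoff, the mean inhibition of all screened compounds plus 3 SD, cut at about 13% in these data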;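 note: 0% = forskolin plus galanin and 100% = forskolin alone with DMSO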
# CNG parental – counter-screen for GalR3 antagonists: nonspecific agonists in parental HEK-CNG cells; shares compounds with GalR3 antagonist; HEK293-CNG parental cells, cAMP membrane potential fluorescence; normalised: DMSO wells 0%, forskolin wells 100%; activation, % at 3 µM; hit rate 10% among 1,600; AID 652268; in the data active = activation above about 1.3%
# Numbers without * were called inactive; · = no result shown.
SMILES,SRC1 inh,GalR3 antagonist,SRC3 inh,LRH-1 inv ag,SRC2 inh,COUP-TFII inh,GalR3 antag conf,CNG parental
COc1ccc(CNC(=O)c2cnn3c(C(F)F)cc(C)nc23)cc1OC,-1.5,14.6*,13.3,16.0,-5.0,26.2,20.3*,0.2
CC(C(=O)Nc1cccnc1)c1ccc([N+](=O)[O-])cc1 (stereo unspecified),-9.4,-2.4,5.1,22.4,-5.3,-5.1,·,·
COC(=O)C1CN(Cc2cn(Cc3ccc(C)cc3)nn2)CCS(=O)(=O)N1Cc1ccc(C)cc1 (stereo unspecified),·,·,·,·,20.7,4.3,·,·
COc1cc2c(cc1OC)-c1cc(Nc3ccc4c(c3)OCCO4)nc(=O)n1CC2,16.1,59.3*,45.9,23.3,6.9,-36.7,57.1*,-0.4
COc1ccc(C(=O)c2coc(-c3ccccc3C(=O)O)c2C(=O)O)cc1,-48.3,13.6*,13.5,-11.0,2.6,-15.2,-2.8,0.5
Cc1cc2c(c(=O)o1)[C@@]1(C(=O)N(C)c3ccccc31)C1=C(CC(C)(C)CC1=O)O2,·,-2.9,·,·,-13.3,3.5,·,·
CN(C)c1ccc(/C=N/NC(=O)CN(c2ccccc2Cl)S(C)(=O)=O)cc1Br,-5.7,14.2*,-7.2,0.0,3.7,21.9,18.4*,0.5
Cc1cccc(NC(=O)C2CCN(S(=O)(=O)c3cccc4nsnc34)CC2)n1,6.3,-2.4,8.3,-2.0,11.9,18.9,·,·
O=C(Nc1c(F)cccc1F)c1cnc(N2CCN(c3ccccn3)CC2)c2ccccc12,14.6,-1.4,31.5,45.8,1.3,29.2,·,·
CCOc1ccc2[nH]c(=O)c(CN(Cc3ccco3)Cc3nnnn3Cc3ccccc3)cc2c1,-21.0,-6.1,7.5,-3.5,3.8,-0.5,·,·
C[C@@H]1CN([C@@H](C)CO)C(=O)CCCn2cc(nn2)CO[C@H]1CN(C)C(=O)Nc1ccccc1,·,-5.9,·,·,0.9,4.2,·,·
COc1ccc(S(=O)(=O)Nc2ccc(N3CCOCC3)cc2)cc1,17.8,-8.6,10.8,9.8,13.5,-4.8,·,·
Cc1cc(=O)[nH]c(SCC(=O)c2ccc3c(c2)NC(=O)CO3)n1,-0.6,15.1*,13.9,-11.7,6.1,-5.9,-0.2,0.2
C[C@H]1[C@H](c2ccccc2)Oc2cccc(NCCc3ccccc3)c2S(=O)(=O)N1Cc1cccc(Cl)c1,·,-6.1,·,·,-1.9,1.2,·,·
CCN(c1ccccc1)S(=O)(=O)c1ccc(C(=O)Oc2ccc(C(C)=O)cc2)cc1,0.2,14.2*,13.5,9.0,7.4,3.7,-1.7,-0.2
COc1ccc(-c2cn(-c3ccc(C)c(Cl)c3)c(=S)[nH]2)cc1OC,3.8,40.8*,-20.0,11.3,-30.3,-4.7,102.1*,-1.8
O=C(NCCc1ccccc1F)c1cc2ccccn2n1,·,·,·,·,-14.6,-26.0,·,·
Cc1cccc[n+]1CCCCCCCCCC[n+]1ccccc1C,9.2,-6.5,25.8,17.4,6.9,29.9,·,·
O=C(Nc1ccccc1)c1cc(C2CCCN(C(=O)C3CC3)C2)on1 (stereo unspecified),12.8,-5.6,12.0,-0.1,-52.4,15.8,·,·
N#Cc1cc(-c2ccccc2)oc1NC(=O)c1ccco1,-26.1,29.3*,-15.2,-19.5,-38.4,-16.2,15.6*,0.3
CCCCN(C)c1nc(C)nc2c1nnn2Cc1ccccc1,·,·,·,·,6.7,5.5,·,·
COc1cc2c(cc1OC)-c1cc(Nc3ccccc3)nc(=O)n1CC2,-1.4,44.1*,-5.1,-16.2,-33.9,-21.6,57.3*,0.6
Cc1ccccc1NC(=O)c1cccc(S(=O)(=O)N2CCOCC2)c1,-32.9,-10.4,-2.8,-4.5,22.6,-0.9,·,·
COc1cccc2[nH]c3c(N4CCC(C)CC4)ncnc3c12,-1.7,85.9*,-0.8,-3.9,-12.0,1.5,96.3*,0.6
CCc1ccccc1NC(=O)CN1CCN(C(=O)CNC(=O)Cc2cccc3ccccc23)CC1,6.0,-7.0,8.8,12.1,3.0,19.0,·,·
SMILES,SRC1 inh,GalR3 antagonist,SRC3 inh,LRH-1 inv ag,SRC2 inh,COUP-TFII inh,GalR3 antag conf,CNG parental
CCOc1ccc(-n2c(SCc3ccc([N+](=O)[O-])cc3)nnc2-c2ccccc2)cc1,4.9,69.6*,-4.6,-11.5,-0.5,-1.6,72.0*,1.3*
COc1ccc(N2C(=O)CC(NCc3ccc(F)cc3)C2=O)cc1 (stereo unspecified),-17.9,14.6*,2.2,-1.4,11.6,-21.9,14.5*,0.0
COc1cc(OC)cc(C(=O)NCC(=O)NCCN2C(=O)S/C(=C\c3ccc4c(c3)OCO4)C2=O)c1,-42.8,13.0*,26.2,5.8,-10.4,-3.6,9.8,0.3
COC(=O)C(C)Sc1nc2c(c(=O)[nH]c(=O)n2C)n1CCC(C)C (stereo unspecified),-4.6,55.2*,-2.9,-12.6,5.4,-21.1,12.9*,0.6
Cc1ccc(S(=O)(=O)N2CCOCC2)cc1NC(=O)c1cccc(S(=O)(=O)N2CCCC2)c1,8.3,·,9.0,3.5,-1.4,2.0,3.2,0.1
COc1cc(C(=O)Nc2cccc(S(=O)(=O)N3CCCC3)c2)cc(OC)c1C,-3.5,14.3*,13.2,-9.8,-9.2,-9.7,11.8,0.9
COc1cc2c(cc1OC)-c1cc(NC3CCCCCC3)nc(=O)n1CC2,-25.5,52.1*,-38.2,4.9,-47.9,-27.3,58.1*,1.1
Nc1cc(N)nc(SCC(=O)c2ccc3c(c2)NC(=O)CO3)n1,-21.7,7.8,-3.7,0.4,-24.3,-4.0,·,·
COc1ccc(C=NNC(=O)Cc2cc(=O)[nH][nH]2)c(OC)c1,·,·,·,·,-21.6,-10.3,·,·
S=C1NNC2(NN1)C1CC3CC(C1)CC2C3,-16.9,15.0*,18.6,-7.3,17.4,-3.5,3.1,0.3
O=c1c(Cl)c(NCC2CCCO2)cnn1C12CC3CC(CC(C3)C1)C2 (stereo unspecified),4.7,15.4*,10.0,10.5,-1.7,-24.2,33.0*,0.2
O=C(OC12CCCN(C1)/C(=C/c1ccccc1)C2)c1cccc(F)c1 (stereo unspecified),·,·,·,·,-5.6,-4.2,·,·
Clc1ccc(-c2csc(NCC3CCCO3)n2)cc1 (stereo unspecified),·,-4.8,·,·,-59.1,-28.1,·,·
C#CCN1CC(N(C)CCOC(=O)c2cccs2)CS1(=O)=O (stereo unspecified),·,·,·,·,-59.6,-29.9,·,·
COc1ccccc1CC(=O)NCCN1C(=O)C2C3C=CC(C3)C2C1=O (stereo unspecified),·,·,·,·,-8.4,-2.1,·,·
